Consider 26 compounds from PubChem BioAssay.

Active and inactive are the calls of the source.
Note: test concentration not given here.

One assay is described as follows: growth effects on S. cerevisiae YJM789 – YJM789 clinical isolate, OD600, 24 h, basal, primary screen (AID 1089).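 Note: growth of clinical yeast isolate S. cerevisiae YJM 789 seeded 1000 cells per well.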 The settings on record: higher = more signal, called active from +8 up or from −8 down.
As for `O=c1n(Cc2cc3c(cc2Cl)OCO3)c(=O)n2n1CC[C@@H]1C(=NOCc3ccccc3)[C@H]3O[C@H]3[C@@H](O)[C@@H]12`, the z-score is -1.97 (inactive).

On to `COC(=O)[C@@H]1CC[C@H](C)[C@@H](c2ccc(C)cc2)N1C(=O)c1ccc(C=NO[C@@H](C)c2cn([C@H](CO)Cc3ccccc3)nn2)cc1`, for which the z-score is 0.76 (inactive).

As to `CC(C)=CCCC(C)=CCON=C1C[C@@H](O)[C@@H](O)[C@@H]2[C@@H]3C(=O)N(Cc4ccccc4)C(=O)[C@@H]3CC[C@H]12`, the z-score was -0.574 (inactive).

For the compound `CC(C)C[C@H](NC(=O)CCC1CC(OC(=O)NCc2cccc3ccccc23)CC2(CCCC(COC(=O)NCc3ccccc3)O2)O1)C(=O)NCC(c1ccccc1)c1ccccc1` (stereo partly specified), the z-score was -0.852 (inactive).

Regarding `CC(C)CON=C1C[C@@H](O)[C@@H](O)[C@@H]2[C@@H]3C(=O)N(C4CCCCC4)C(=O)[C@@H]3CC[C@@H]12`, the z-score was 0.4 (inactive).

Consider `C[C@@H](c1ccccc1)N1C(=O)[C@H]2[C@H]3[C@H](O)[C@H](O)CC(=NO[C@@H]4O[C@H](CO)[C@@H](O)[C@H](O)[C@H]4O)[C@H]3CC[C@H]2C1=O`, for which the z-score is -0.264 (inactive).

For the compound `COC(=O)[C@@H]1CC[C@H](C)[C@@H](c2ccc(C)cc2)N1C(=O)c1ccc(C=NOC[C@@H](C)[C@H](OCc2ccccc2)C(C)C)cc1`, the z-score is -2.56 (inactive).

Consider `C[C@@H](c1ccccc1)N1C(=O)[C@H]2[C@H]3[C@H](O)[C@H](O)CC(=NOCc4ccccc4)[C@H]3CC[C@H]2C1=O`, for which the z-score was 0.435 (inactive).

As for `COC(=O)CC=C[C@@H](C)[C@@H](C=NOCC[C@@H]1C=C[C@H](OC(C)=O)[C@@H](COC(C)=O)O1)OC`, the z-score was 0.355 (inactive).

A further assay can be described thus: S. pombe growth modifiers, basal conditions – strain 972, OD600, 24 h, no modulator, primary screen (AID 1090).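 Note: basal condition with compound alone and no growth modifier present.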 The settings on record: S. pombe 972 growth, higher = more signal, called active from +8 up or from −8 down.
On to `C#CCCCON=C1[C@H]2CCn3c(=O)n(C)c(=O)n3[C@H]2[C@H](O)[C@@H]2O[C@H]12`, for which the z-score is -0.377 (inactive).

`CCCCC#C[C@@H]1C=C[C@H](OC(C)=O)[C@@H](COC(C)=O)O1`: the z-score was -3.45 (inactive).

As to `CO[C@@H]1COC(=O)[C@@H](C)COC(=O)[C@@H](C)NC(=O)CC=C[C@@H]1C`, the z-score is -1.61 (inactive).

With `Cc1ccc(S(=O)(=O)OC[C@H]2CN3[C@H](c4ccc(Br)cc4)[C@@H](C)CC[C@H]3C(=O)O2)cc1`, the z-score is -17.8 (active).

Consider `COc1ccc(COC(=O)NN=C2C[C@@H](O)[C@@H](O)[C@@H]3[C@@H]4C(=O)N(c5cccc(Oc6ccccc6)c5)C(=O)[C@@H]4CC[C@@H]23)cc1`, for which the z-score is 0.897 (inactive).

As for `O=C1C2=CC[C@H]3C(=O)N(c4cccc(Oc5ccccc5)c4)C(=O)[C@H]3[C@H]2[C@H](O)[C@@H]2O[C@H]12`, the z-score is -0.974 (inactive).

Regarding `CC(CCN1CCCCc2nc(C)c(C)cc21)=NO[C@H](C)c1cn([C@H](CO)Cc2ccccc2)nn1`, the z-score is 0.446 (inactive).

Turning to `CO[C@@H]1COC(=O)[C@H](CCSC)NC(=O)CC=C[C@@H](C)COC(=O)CCC[C@H]1C`, the z-score was 0.583 (inactive).

For `CC(CCN1CCCc2nc(C)c(C)cc21)=NO[C@@H](C)c1cc(-c2c(C)cc(C)cc2C)no1`, the z-score is -2.18 (inactive).

On to `CO[C@@H]1COC(=O)[C@@H](C)NC(=O)CC=C[C@@H](C)[C@H](NS(=O)(=O)c2ccc(C)cc2)COC(=O)[C@H](C)NC(=O)CC=C[C@H]1C`, for which the z-score is -0.988 (inactive).

As to `CCN1C(=O)[C@H]2[C@H]3[C@H](O)[C@H](O)CC(=NOC[C@H]4O[C@H](c5ccccc5)C=C[C@@H]4Oc4ccc(OC)cc4)[C@@H]3CC[C@H]2C1=O`, the z-score is -0.653 (inactive).

On to `CCOC(=O)[C@H](CC(C)C)NC(=O)CCC1CC(OC(=O)NCc2cccc3ccccc23)CC2(CCCC(COC(=O)NCC3CCCCC3)O2)O1` (stereo partly specified), for which the z-score is -0.947 (inactive).

In the case of `CC(C)CCN1CCc2nc(COc3ccccc3)c3c(c2C1)CO[C@@H](C)C3`, the z-score is -0.438 (inactive).

`COC(=O)CC=C[C@@H](C)[C@@H](C=NO[C@H](C)c1cn([C@H](CO)Cc2ccccc2)nn1)OC`: the z-score is -0.617 (inactive).

As to `CON=C(C)CCC(=O)OC[C@H]1O[C@H](c2ccccc2)C=C[C@@H]1Oc1ccc(OC)cc1`, the z-score is -0.241 (inactive).

For `CCOC(=O)NN=C1C[C@@H](O)[C@@H](O)[C@@H]2[C@@H]3C(=O)N(c4cccc(Oc5ccccc5)c4)C(=O)[C@@H]3CC[C@@H]12`, the z-score was 0.385 (inactive).

Consider `CCN1C(=O)[C@H]2[C@H]3[C@H](O)[C@H](O)CC(=NO[C@@H](C)c4cn([C@H](CO)Cc5ccccc5)nn4)[C@@H]3CC[C@H]2C1=O`, for which the z-score was 0.718 (inactive).
